In assay [1] the target is T1, Serine/threonine-protein kinase BRSK1 (Homo sapiens) (UniProt Q8TDC3).
T1 sequence (whole entry): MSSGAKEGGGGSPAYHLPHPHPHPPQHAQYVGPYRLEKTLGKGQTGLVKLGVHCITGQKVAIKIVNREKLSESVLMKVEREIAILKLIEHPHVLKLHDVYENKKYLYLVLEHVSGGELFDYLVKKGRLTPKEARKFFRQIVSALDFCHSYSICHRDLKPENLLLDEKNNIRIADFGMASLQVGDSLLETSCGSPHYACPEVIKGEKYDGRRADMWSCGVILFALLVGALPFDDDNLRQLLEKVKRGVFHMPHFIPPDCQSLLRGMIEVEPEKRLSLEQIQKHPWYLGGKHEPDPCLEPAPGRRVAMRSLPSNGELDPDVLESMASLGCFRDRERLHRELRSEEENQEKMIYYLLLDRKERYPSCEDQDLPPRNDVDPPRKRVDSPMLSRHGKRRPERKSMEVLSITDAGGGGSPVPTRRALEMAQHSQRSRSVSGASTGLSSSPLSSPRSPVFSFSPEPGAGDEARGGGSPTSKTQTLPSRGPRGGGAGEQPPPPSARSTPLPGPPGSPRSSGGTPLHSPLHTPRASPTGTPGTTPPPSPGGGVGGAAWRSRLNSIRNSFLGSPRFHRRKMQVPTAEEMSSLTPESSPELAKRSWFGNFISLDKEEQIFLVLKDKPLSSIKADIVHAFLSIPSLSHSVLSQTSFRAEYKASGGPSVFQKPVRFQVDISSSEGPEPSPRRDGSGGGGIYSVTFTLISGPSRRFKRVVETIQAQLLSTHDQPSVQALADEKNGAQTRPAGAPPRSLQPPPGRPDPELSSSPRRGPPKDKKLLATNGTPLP
The settings on record: at 1 µM.

In assay [2] the target is T1, Serine/threonine-protein kinase BRSK1 (Homo sapiens). The settings on record: at 10 µM.
Assay [3] deals with T2, Serine/threonine-protein kinase BRSK2 (Homo sapiens) (UniProt Q8IWQ3).
T2 sequence (whole entry): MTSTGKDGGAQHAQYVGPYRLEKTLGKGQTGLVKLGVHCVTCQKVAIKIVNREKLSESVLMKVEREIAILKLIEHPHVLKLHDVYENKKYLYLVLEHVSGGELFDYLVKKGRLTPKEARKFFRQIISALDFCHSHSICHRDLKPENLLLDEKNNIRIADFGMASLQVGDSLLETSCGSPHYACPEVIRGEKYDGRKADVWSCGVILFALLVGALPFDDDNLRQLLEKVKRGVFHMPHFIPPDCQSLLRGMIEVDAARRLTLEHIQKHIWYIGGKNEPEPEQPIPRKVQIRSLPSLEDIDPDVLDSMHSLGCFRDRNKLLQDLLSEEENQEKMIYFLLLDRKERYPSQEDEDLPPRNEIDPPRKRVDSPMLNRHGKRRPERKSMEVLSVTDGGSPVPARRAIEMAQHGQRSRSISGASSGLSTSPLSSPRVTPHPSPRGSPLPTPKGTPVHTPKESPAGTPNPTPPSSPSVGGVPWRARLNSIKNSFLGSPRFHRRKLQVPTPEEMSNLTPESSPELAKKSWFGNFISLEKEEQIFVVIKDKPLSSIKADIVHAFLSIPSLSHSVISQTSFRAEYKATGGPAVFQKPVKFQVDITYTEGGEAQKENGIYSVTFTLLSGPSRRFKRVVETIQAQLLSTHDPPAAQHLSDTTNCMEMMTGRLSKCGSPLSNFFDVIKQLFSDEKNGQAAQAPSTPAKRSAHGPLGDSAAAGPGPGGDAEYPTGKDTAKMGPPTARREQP
The settings on record: at 1 µM.

Assay [4] has as its target T2, Serine/threonine-protein kinase BRSK2 (Homo sapiens). Particulars: at 10 µM.
Assay [5] addresses T3, Cyclin-dependent kinase 1/cyclin B1 (Homo sapiens) (UniProt P06493+P14635). The settings on record: at 1 µM.
The target in assay [6] is T3, Cyclin-dependent kinase 1/cyclin B1 (Homo sapiens). Particulars: at 10 µM.
Assay [7] addresses T4, Cyclin-dependent kinase 2/cyclin A (Homo sapiens) (UniProt P24941+P20248+P78396). Particulars: at 1 µM.
Assay [8] has as its target T4, Cyclin-dependent kinase 2/cyclin A (Homo sapiens). Particulars: at 10 µM.
Assay [9] deals with T5, Cyclin-dependent kinase 2/cyclin E (Homo sapiens) (UniProt P24864+P24941+O96020). Particulars: at 1 µM.
For assay [10], the target named is T5, Cyclin-dependent kinase 2/cyclin E (Homo sapiens). The settings on record: at 10 µM.
Assay [11] deals with T6, CDK3/cyclin E (Homo sapiens) (UniProt P24864+O96020+Q00526). The settings on record: at 1 µM.
T6 sequence (O96020 whole entry, looked up): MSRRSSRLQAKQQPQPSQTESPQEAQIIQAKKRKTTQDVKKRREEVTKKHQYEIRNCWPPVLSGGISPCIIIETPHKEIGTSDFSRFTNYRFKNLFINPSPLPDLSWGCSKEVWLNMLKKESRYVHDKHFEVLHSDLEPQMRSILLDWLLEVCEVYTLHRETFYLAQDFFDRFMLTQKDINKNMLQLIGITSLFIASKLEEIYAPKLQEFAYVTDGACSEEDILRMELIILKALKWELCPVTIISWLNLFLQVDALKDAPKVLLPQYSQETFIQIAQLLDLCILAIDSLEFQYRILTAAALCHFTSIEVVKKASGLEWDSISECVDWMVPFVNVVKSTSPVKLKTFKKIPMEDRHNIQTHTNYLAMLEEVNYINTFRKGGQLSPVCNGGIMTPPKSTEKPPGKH
T6 sequence (P24864 whole entry, looked up): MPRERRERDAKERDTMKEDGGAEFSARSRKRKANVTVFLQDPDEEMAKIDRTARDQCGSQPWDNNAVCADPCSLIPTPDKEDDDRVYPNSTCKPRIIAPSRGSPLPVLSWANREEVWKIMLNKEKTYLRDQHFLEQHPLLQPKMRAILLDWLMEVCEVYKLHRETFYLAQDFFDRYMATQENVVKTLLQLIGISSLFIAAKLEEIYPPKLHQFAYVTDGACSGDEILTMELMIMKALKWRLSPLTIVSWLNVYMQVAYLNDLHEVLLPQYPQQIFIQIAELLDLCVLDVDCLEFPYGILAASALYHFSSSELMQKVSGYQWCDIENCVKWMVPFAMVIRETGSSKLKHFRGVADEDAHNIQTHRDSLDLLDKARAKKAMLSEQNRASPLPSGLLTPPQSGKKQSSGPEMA
T6 sequence (Q00526 whole entry, looked up): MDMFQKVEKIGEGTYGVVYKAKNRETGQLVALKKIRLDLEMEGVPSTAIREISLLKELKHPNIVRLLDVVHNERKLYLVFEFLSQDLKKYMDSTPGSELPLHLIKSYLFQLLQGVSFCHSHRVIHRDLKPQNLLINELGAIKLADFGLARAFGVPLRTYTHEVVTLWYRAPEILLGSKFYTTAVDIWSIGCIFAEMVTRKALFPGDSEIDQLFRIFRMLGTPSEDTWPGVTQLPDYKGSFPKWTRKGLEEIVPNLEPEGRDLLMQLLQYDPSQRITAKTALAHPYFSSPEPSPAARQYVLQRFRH
Assay [12] addresses T6, CDK3/cyclin E (Homo sapiens). The settings on record: at 10 µM.
The target in assay [13] is T7, Cyclin-dependent kinase 5/CDK5 activator 1 (Homo sapiens) (UniProt Q00535+Q15078). Particulars: at 1 µM.
T7 sequence (Q00535 whole entry): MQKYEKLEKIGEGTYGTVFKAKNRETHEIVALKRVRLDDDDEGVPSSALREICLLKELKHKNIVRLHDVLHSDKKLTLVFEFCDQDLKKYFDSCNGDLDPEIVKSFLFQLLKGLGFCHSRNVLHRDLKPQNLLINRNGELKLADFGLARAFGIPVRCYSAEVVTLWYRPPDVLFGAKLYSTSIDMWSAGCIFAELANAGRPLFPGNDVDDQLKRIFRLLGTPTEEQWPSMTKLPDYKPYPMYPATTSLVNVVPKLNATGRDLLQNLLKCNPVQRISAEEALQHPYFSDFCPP
T7 sequence (Q15078 99-307 partner limits assumed): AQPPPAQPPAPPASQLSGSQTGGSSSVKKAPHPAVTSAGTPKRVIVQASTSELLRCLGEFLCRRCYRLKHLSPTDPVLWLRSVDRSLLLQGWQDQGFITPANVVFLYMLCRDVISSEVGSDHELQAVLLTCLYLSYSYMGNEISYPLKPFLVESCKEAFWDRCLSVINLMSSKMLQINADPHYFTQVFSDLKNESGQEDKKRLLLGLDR
Assay [14] has as its target T7, Cyclin-dependent kinase 5/CDK5 activator 1 (Homo sapiens). Particulars: at 10 µM.
Assay [15] has the same target. The settings on record: at 1 µM. The source holds these as a separate data set.
Assay [16] shares this target. Particulars: at 10 µM. The source holds these as a separate data set.
Assay [17] has as its target T8, CDK6/cyclin D3 (Homo sapiens) (UniProt P30281+Q00534). Particulars: at 1 µM.
In assay [18] the target is T8, CDK6/cyclin D3 (Homo sapiens). The settings on record: at 10 µM.
For assay [19], the target named is T9, Cyclin-dependent kinase 7/ cyclin H (Homo sapiens) (UniProt P51946+P50613). Particulars: at 1 µM.
In assay [20] the target is T9, Cyclin-dependent kinase 7/ cyclin H (Homo sapiens). Particulars: at 10 µM.

SMILES strings stand for the structures.

From ChEMBL document CHEMBL2218924, “A broad activity screen in support of a chemogenomic map for kinase signalling research and drug discovery” (Biochem J, 2013) come the findings set out here.

T3 sequence (P06493 whole entry, looked up): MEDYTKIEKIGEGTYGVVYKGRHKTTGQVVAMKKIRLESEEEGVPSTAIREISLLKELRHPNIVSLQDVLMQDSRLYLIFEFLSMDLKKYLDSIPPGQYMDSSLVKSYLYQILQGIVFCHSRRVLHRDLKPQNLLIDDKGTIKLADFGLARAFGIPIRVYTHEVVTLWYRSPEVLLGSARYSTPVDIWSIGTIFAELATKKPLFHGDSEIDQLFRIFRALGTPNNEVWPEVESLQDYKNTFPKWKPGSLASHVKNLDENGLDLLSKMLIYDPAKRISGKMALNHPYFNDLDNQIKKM
T3 sequence (P14635 whole entry, looked up): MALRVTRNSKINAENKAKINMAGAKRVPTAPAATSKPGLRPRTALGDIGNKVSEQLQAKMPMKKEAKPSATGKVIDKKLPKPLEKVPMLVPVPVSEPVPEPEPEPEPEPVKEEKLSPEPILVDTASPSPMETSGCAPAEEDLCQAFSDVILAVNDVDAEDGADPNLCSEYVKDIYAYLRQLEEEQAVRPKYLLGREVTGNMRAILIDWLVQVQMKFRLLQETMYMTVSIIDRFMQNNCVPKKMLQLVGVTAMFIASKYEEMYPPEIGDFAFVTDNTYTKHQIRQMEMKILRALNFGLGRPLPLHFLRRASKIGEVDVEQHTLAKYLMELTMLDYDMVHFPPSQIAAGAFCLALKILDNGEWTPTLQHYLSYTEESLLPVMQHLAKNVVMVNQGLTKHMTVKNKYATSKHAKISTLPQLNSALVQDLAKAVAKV

As to `Oc1n[nH]c2nnc(-c3c(-c4ccccc4)nn4ccccc34)cc12`, the residual activity came out at 88% in assay [1]; 76% in [2]; 112% in [3]; 83% in [4]; 109% in assay [5]; 105% in [6]. Moreover, the residual activity came to 89% in assay [7]; 86% in [8]; 89% in [9]; 93% in assay [10]; 84% in assay [11]; 87% in assay [12]. Moreover, the residual activity amounted to 96% in [13]; 103% in assay [14]; 105% in assay [15]; 82% in [16]; 89% in assay [17]; 83% in assay [18]. The residual activity in assay [19] worked out at 89%; in assay [20], 86%.
As for `O=C1Nc2cc(Br)ccc2/C1=C1/Nc2ccccc2/C1=N\O`, the residual activity in assay [1] was determined as 33%; in assay [2], 12%; in [3] it was 4%; in assay [4] it was 6%; in assay [5] it was 54%; in assay [6], 12%. Besides, the residual activity is 37% in [7]; 38% in [8]; 3% in assay [9]; 7% in [10]; 0% in assay [11]; 1% in [12]. Besides, the residual activity in assay [13] came out at 6%; in assay [14], 10%; in assay [15] it was 2%; in assay [16], 9%; in [17] it was 40%; in assay [18], 5%. Also, the residual activity was determined as 34% in assay [19] and 13% in assay [20].
For the compound `NC(=O)c1ccc2[nH]c(-c3ccc(Oc4ccc(Cl)cc4)cc3)nc2c1`, the residual activity in assay [1] amounted to 83%; in assay [2], 81%; in [3], 116%; in assay [4] it was 88%; in assay [5] it was 93%; in assay [6] it was 56%. The residual activity in assay [7] was 82%; in assay [8], 83%; in assay [9], 91%; in assay [10], 87%; in [11], 87%; in assay [12], 80%. In addition, the residual activity is 68% in assay [13]; 31% in assay [14]; 83% in [15]; 55% in [16]; 93% in assay [17]; 82% in assay [18]. Besides, the residual activity in assay [19] is 99%; in [20] it was 98%.
Take `Cc1cc(Nc2nc(-c3ccccc3)nc3ccccc23)n[nH]1`: the residual activity worked out at 57% in assay [1]; 12% in [2]; 59% in assay [3]; 7% in [4]; 97% in assay [5]; 68% in [6]. The residual activity in assay [7] amounted to 67%; in assay [8], 25%; in [9], 70%; in assay [10] it was 15%; in assay [11], 63%; in assay [12] it was 19%. For the same compound, the residual activity is 69% in assay [13]; 32% in assay [14]; 71% in [15]; 31% in [16]; 53% in assay [17]; 9% in [18]. The residual activity in assay [19] stood at 19%; in assay [20] it was 1%.
Consider `O=C(Nc1cccc(Nc2nccc(Nc3cccc(C(F)(F)F)c3)n2)c1)C1CC1`, for which the residual activity in assay [1] was found to be 26%; in [2] it was 27%; in assay [3] it was 93%; in assay [4], 40%; in assay [5] it was 96%; in [6], 102%. The residual activity was found to be 127% in [7]; 93% in assay [8]; 94% in assay [9]; 97% in assay [10]; 98% in assay [11]; 72% in assay [12]. The residual activity in assay [13] was 94%; in assay [14], 98%; in assay [15] it was 107%; in assay [16] it was 98%; in assay [17], 102%; in assay [18], 39%. The residual activity in assay [19] was determined as 92%; in assay [20], 86%.
For `COc1cc2ncnc(Nc3ccc(Oc4ccccc4)cc3)c2cc1OC`, the residual activity in [1] was found to be 55%; in assay [2], 60%; in assay [3], 89%; in assay [4] it was 102%; in [5], 99%; in [6], 102%. In addition, the residual activity in assay [7] came to 130%; in assay [8], 101%; in assay [9], 106%; in assay [10], 106%; in assay [11] it was 94%; in assay [12], 91%. The residual activity in [13] was 108%; in assay [14], 92%; in assay [15] it was 98%; in [16], 109%; in [17] it was 101%; in assay [18], 92%. For the same compound, the figures for the residual activity in assay [19] and in [20] were 98% and 100%, respectively.
`COc1ccc(CNc2nc(N(CCO)CCO)nc3c2ncn3C(C)C)cc1`: the residual activity in assay [1] came to 91%; in [2], 92%; in [3] it was 114%; in [4], 99%; in assay [5], 81%; in assay [6], 26%. In addition, the residual activity worked out at 24% in assay [7]; 3% in assay [8]; 18% in assay [9]; 0% in assay [10]; 52% in assay [11]; 9% in assay [12]. Besides, the residual activity worked out at 11% in assay [13]; 2% in assay [14]; 18% in assay [15]; 2% in assay [16]; 91% in assay [17]; 77% in assay [18]. Further, the results for the residual activity in [19] and in assay [20] were 94% and 36%, respectively.
